Laboratory results published in PubChem BioAssay.
Unmarked numbers belong to inactive results. How the calls were made is not given here.

Molecular target: Lethal factor (Bacillus anthracis) (UniProt P15917)
Experiment: Lethal factor protease inhibitors, Bacillus anthracis, multiplex microsphere cleavage assay, validation set (AID 588461)
Settings: flow cytometry, at 10 µM, active compounds read high

Chain of Lethal factor (Bacillus anthracis) (P15917 whole entry, looked up): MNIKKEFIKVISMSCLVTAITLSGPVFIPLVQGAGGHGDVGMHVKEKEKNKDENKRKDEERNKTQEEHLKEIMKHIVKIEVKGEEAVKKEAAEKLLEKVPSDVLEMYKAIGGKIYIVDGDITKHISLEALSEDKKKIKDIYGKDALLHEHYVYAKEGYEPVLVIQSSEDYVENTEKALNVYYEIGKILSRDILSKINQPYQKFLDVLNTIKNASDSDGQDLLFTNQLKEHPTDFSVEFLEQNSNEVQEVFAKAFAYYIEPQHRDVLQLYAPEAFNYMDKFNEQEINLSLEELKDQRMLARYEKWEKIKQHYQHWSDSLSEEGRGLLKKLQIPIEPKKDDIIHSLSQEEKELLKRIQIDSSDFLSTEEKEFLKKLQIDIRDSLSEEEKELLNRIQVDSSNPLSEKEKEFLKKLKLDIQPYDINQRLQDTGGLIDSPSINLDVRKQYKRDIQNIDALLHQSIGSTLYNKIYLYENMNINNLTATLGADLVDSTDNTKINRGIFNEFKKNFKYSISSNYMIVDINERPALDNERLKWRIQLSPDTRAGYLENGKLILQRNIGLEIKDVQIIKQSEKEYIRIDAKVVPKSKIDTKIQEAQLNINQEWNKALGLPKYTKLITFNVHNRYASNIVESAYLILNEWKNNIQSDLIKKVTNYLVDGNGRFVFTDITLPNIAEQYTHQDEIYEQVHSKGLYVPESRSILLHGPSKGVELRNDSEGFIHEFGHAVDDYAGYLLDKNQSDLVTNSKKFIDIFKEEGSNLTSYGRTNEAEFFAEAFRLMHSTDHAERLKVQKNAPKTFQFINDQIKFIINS

Row | Compound | inhibition [%]
1 | COc1ccccc1C(=O)c1cc2ccc(O)cc2oc1=O | 2.7
2 | CCN(CC)c1ccc([C@H]2[C@@H]3CCCC[C@]3(O)CCN2CC(=O)NCc2ccco2)cc1 | -7.7
3 | CC(C)CC1c2[nH]c3ccccc3c2CCN1C(=O)CCC(=O)N(C)C (centres undefined) | 2.9
4 | CCc1cccc2c3c([nH]c12)C(CC)(CC(=O)O)OCC3 (centres undefined) | -0.8
5 | CC(C)NNC(=O)c1ccncc1 | -7.1
6 | CC12CN3CC(C)(CN(C1)C3c1ccc(Cl)cc1Cl)C2=O (centres undefined) | 0.1
7 | COc1cc(COc2ccc3c(C)c(Cc4ccccc4)c(=O)oc3c2)cc(OC)c1OC | -2.3
8 | Cn1c(=O)c2c(ncn2CCO)n(C)c1=O | 1.7
9 | O=C(CSCc1ccccc1)NCCCN1CCOCC1 | -8.8
10 | O=C(O)/C=C/c1cccc(OCc2ccccc2)c1 | 3.3
11 | OC(C#CCN1CCCC1)(c1ccccc1)c1cccnc1 (centres undefined) | -1.1
12 | CC(C)CN1CC(C(=O)O)CC1=O (centres undefined) | 1.5
13 | Cc1cccc(NC(=O)c2cc3ccccc3o2)c1 | -2.2
14 | Cc1coc2c1c(C)cc1oc(=O)c(Cc3ccccc3)c(C)c12 | -4.3
15 | O=C(OCC(O)C(O)COC(=O)c1ccccc1)c1ccccc1 (centres undefined) | 2.1
16 | C[C@]12CC[C@@H]3c4cc(O)c(O)cc4CC[C@H]3[C@@H]1CC[C@@H]2O | -0.8
17 | CC(=O)CCc1c(C)c2cccc(C)c2[nH]c1=O | -3.4
18 | C[C@]12CC[C@@H]3c4ccc(O)cc4C(=O)C[C@H]3[C@@H]1CC[C@@H]2O | -6.8
19 | Cc1cccc(-n2c(Cc3ccccc3)n[nH]c2=S)c1 | -2.9
20 | O=C(O)CCC(=O)c1ccc(-c2ccccc2)cc1 | 2.1

Row | Compound | inhibition [%]
21 | COc1ccc(-c2cc3cc(OC)c(OC)cc3c(C)n2)cc1 | 4.5
22 | CC12CCC(C(=O)N(CCC#N)CCC#N)(CC1=O)C2(C)C (centres undefined) | 1.5
23 | CC(=O)c1c(N)nc2n(c1=O)CCCCC2 | -2.9
24 | Cn1nc(-c2ccccn2)nc2c(=O)n(C)c(=O)nc1-2 | -13
25 | CC[C@]1(O)C[C@@H]2CN(CCc3c([nH]c4ccccc34)[C@@](C(=O)OC)(c3cc4c(cc3OC)N(C)[C@H]3[C@@](O)(C(=O)OC)[C@H](OC(C)=O)[C@]5(CC)C=CCN6CC[C@]43[C@@H]65)C2)C1 | -0.3
26 | COc1ccc(CCN(C)CC(=O)Nc2cc(C)nc3ccccc23)cc1OC | -1.4
27 | COc1ccc2nc(S(=O)Cc3ncc(C)c(OC)c3C)[nH]c2c1 (centres undefined) | 5
28 | CC(=O)N[C@@H](CS)C(=O)O | 2.4
29 | Cc1cc(O)c2/c(=N\N)c(-c3csc(C)n3)coc2c1 | 2.2
30 | CCOC(=O)c1cccc(C(=O)OCC)n1 | -6.9
31 | CC(C)N1C(=O)/C(=C\c2nc3ccccc3c(=O)[nH]2)c2ccccc21 | -0.1
32 | Cc1ccc2c(c1)C(O)(c1c(C)[nH]c3ccccc13)C(=O)N2 (centres undefined) | -10
33 | COc1ccc2cc(-c3nc4ccccc4n3C)c(=O)oc2c1 | 1
34 | CC12CCC(C(=O)N3CCc4ccccc43)(CC1=O)C2(C)C (centres undefined) | -0.2
35 | CC[N+]1(C)CC2CCC(C)(C1)C2(C)C (centres undefined) | 11.8
36 | CCCCC[C@H](O)/C=C/[C@@H]1[C@@H](C/C=C\CCCC(=O)O)[C@H]2CO[C@@H]1C2 | 3.3
37 | O=C(/C=C/Sc1ccccc1)c1ccccc1 | -4.1
38 | S=C(c1ccc2c(c1)OCO2)N1CCCCC1 | -0.2
39 | O=C(O)c1cnccn1 | -1.5
